Compound activity from PubChem.
AmpC detergent – blocks E. coli AmpC beta-lactamase in detergent assay; P00811; AmpC hydrolysis of nitrocefin, absorbance 480 nm, 0.01% Triton; Potency, µM (titrated, usually from 114 µM), actives largely listed as inhibitors; 370,000 tested, 0.041% active; also: nearly all actives have a fitted effect of over 25% in size
Target sequence (P00811 whole entry, looked up): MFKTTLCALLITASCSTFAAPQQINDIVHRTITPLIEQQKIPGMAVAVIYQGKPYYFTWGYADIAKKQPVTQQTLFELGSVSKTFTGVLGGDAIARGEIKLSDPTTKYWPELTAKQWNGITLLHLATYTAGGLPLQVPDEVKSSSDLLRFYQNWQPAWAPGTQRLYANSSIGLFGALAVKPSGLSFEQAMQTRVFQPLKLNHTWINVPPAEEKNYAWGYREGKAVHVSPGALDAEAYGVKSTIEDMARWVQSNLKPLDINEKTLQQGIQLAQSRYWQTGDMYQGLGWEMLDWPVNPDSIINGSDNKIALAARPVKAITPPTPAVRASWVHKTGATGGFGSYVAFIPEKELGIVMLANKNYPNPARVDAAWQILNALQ
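AmpC (5.3 nM in the dispensed reagent) in 20 mM phosphate pH 7.0 with 0.01% (detergent screen) or 0.0001% Triton X-100 was preincubated with compounds for 15 min at room temperature. Nitrocefin was then added from an 800 uM solution, and hydrolysis was followed at 480 nm.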
RE007 growth inh – less growth of the S. pombe RE007 Vpr strain; 360,000 tested, 0.21% active; Potency, µM (series often up to 92.2 µM), usual class: inhibitors; S. pombe RE007 Vpr strain, BacTiter-Glo ATP luminescence, 24 h; AID 651644; active = well fitted falling curve with a large enough effect; inconclusive = small, poorly fitted or top-dose-only effect; inactive = no such curve, though single readings can be large or run the other way; also: nearly all actives have a fitted effect of over 50% in size
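Fission yeast strain RE007, carrying one chromosomally integrated HIV-1 vpr copy, was seeded at OD 0.01 in PMG+AL medium with 23 nL pinned compound. After 24 h at 30 °C and 99% humidity, viability was read by BacTiter-Glo luminescence.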
Sm TGR inh – S. mansoni TGR enzyme inhibition; Potency, µM (highest dose often 114 µM), hits mostly inhibitors; purified TGR, DTNB reduction, TNB absorbance 405 nm; 360,000 tested, 3% active; also: nearly all actives have a fitted effect of over 60% in size
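Kinetic colorimetric format: TGR-catalysed, NADPH-driven DTNB reduction monitored via TNB absorbance. Enzyme dispensed at 20 nM; compound exposure 15 min at room temperature before reaction start.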
AmpC inh no detg – inhibitors of E. coli AmpC beta-lactamase without detergent | P00811 | AmpC nitrocefin hydrolysis, absorbance 480 nm, 0.0001% Triton | Potency, µM (top dose mostly 57.1 µM), actives largely listed as inhibitors | 330,000 tested, 0.52% active | AID 485341; also: nearly all actives have a fitted effect of over 20% in size
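AmpC (5.3 nM in the dispensed reagent) in 20 mM phosphate pH 7.0 with 0.01% (detergent screen) or 0.0001% Triton X-100 was preincubated with compounds for 15 min at room temperature. Nitrocefin was then added from an 800 uM solution, and hydrolysis was followed at 480 nm.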
Tb PYK inh – T. brucei pyruvate kinase inhibition; TbPYK enzyme, Kinase-Glo Plus ATP luminescence, 45 min; AID 624173; Q57TT1; 410,000 tested, 0.12% active; Potency, µM (top dose mostly 76.8 µM), hits mostly inhibitors; also: nearly all actives have a fitted effect of over 50% in size
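Activity of T. brucei pyruvate kinase was followed by Kinase-Glo Plus luminescence after the enzyme reacted 45 min at room temperature with 130 uM ADP (final) and substrate. Test compounds were added before ADP at multiple concentrations.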
SARS PLP yeast – inhibitors of SARS-CoV papain-like protease in yeast; Potency, µM (highest dose often 32.9 µM), actives largely listed as activators; S. cerevisiae expressing SARS-CoV PLpro, growth rescue; AID 485353; 330,000 tested, 0.19% active; calls by dose curve; also: nearly all actives have a fitted effect of over 55% in size
A number is an active result; – = inactive; ? = inconclusive; · = not tested or not shown; ! = not active in a repeat; [ ] = another dose, or the depositor's remark. Hits are enriched below; roughly 3.3% of the tested compounds scored in any of these assays. Unless noted, calls follow the shape of the dose curve; as a rule, active = well fitted curve in the direction sought with a large enough effect; inconclusive = small, poorly fitted or top-dose-only effect, or another doubt; inactive = no such curve, though single readings can be large; an effect the other way counts as inactive or inconclusive.

SMILES	AmpC detergent	RE007 growth inh	Sm TGR inh	AmpC inh no detg	Tb PYK inh	SARS PLP yeast
COc1ccc(NC(=O)Cn2cc(S(=O)(=O)N3CCN(c4ccccc4F)CC3)c3ccccc3c2=O)cc1Cl	–	·	–	·	–	·
CCOc1ccccc1C1N=C(c2ccc(OC)cc2)CC(c2ccccc2O)N1 (stereo not given)	–	–	–	32µM	–	–
CC(C)N(c1ccccc1)c1ccc(NC(=O)[C@@H]2O[C@H](CO)[C@H](O)[C@H](O)[C@H]2O)cc1	·	–	·	·	–	·
Cc1ccccc1CS(=O)(=O)c1ncc(Cl)c(C(=O)Nc2nnc(C(C)C)s2)n1	–	·	20µM	·	–	·
CC(C)CCNC(=O)CCn1c(=O)c2cccn2c2cccnc21	–	·	–	·	–	·
Cc1ccc(C(=O)N2CCCCC2)cc1NC1=C(Cl)C(=O)N(Cc2ccccc2)C1=O	–	–	–	–	–	–
COc1cc(NC(=S)NC(=O)c2ccco2)ccc1NC(=O)C(C)C	–	–	25µM	–	–	–
Nc1nc2c(s1)CCc1ccccc1-2	–	–	–	–	?	–
CCOc1ccc(N2C(=O)CC(NC3CCCCNC3=O)C2=O)cc1 (stereo not given)	–	?	22.4µM	–	–	–
CCN(CC)S(=O)(=O)c1ccc(C(=O)NCCSc2c(-c3ccc(F)cc3)[nH]c3ccccc23)cc1	–	·	–	·	–	·
Cc1cc2oc(C(=O)N(Cc3ccccc3F)C3CCS(=O)(=O)C3)c(C)c2cc1Cl (stereo not given)	–	·	–	·	–	·
Cc1nn(-c2ccccc2)c(N2CCCC2)c1/C=N/NC(=O)c1ccccc1O	–	–	–	–	–	–
COC(=O)/C(=C/c1ccco1)NC(=O)c1ccco1	–	–	40µM	–	–	–
CC1CCc2c(sc3nc(-c4cc5cc(Br)ccc5oc4=O)[nH]c(=O)c23)C1 (stereo not given)	–	·	–	·	–	·
NC1(c2ccc(-c3nc4ccn5c(=O)[nH]nc5c4cc3-c3ccccc3)cc2)CCC1	·	·	·	·	–	·
COCCN1CCn2c(nc3cc(NC(=O)c4cccs4)ccc32)C1	–	–	18µM	–	–	–
Cc1ccc(Cl)cc1NC(=O)c1ccc(Cn2cc(Cl)cn2)cc1	–	–	–	11.2µM	–	–
C#CCOCCOCCOCCNc1nc(N2CCN(C(=O)[C@H](CCC(=O)O)n3cc(C(N)[C@H](C)CC)nn3)CC2)nc(N2CCN(C(=O)[C@H](Cc3ccc(O)cc3)n3cc(C(N)[C@H](C)CC)nn3)CC2)n1 (stereo not given in full)	–	–	50.1µM	–	–	–
O=S(=O)(c1cccc(-c2n[nH]c(=S)n2C2CCCC2)c1)N1CCOCC1	–	–	–	–	6.3µM	–
Cc1ccc(O)c(-c2cc3ccccc3[nH]2)c1	?	35µM	–	–	–	–
CCCS(=O)(=O)c1nc(S(=O)(=O)c2ccc(C)cc2)c(N2CCC(C(N)=O)CC2)s1	–	–	45µM	–	–	–
COc1ccccc1NS(=O)(=O)c1ccc(NC(=O)N2CCCCC2)cc1	–	–	–	–	–	–
COC(=O)C1C(=O)c2c([nH]c(C(=O)OCC3CCCO3)c2C)CC1C (stereo not given)	?	–	–	10µM	–	–
Cc1ccc(NC(=O)c2nc(S(C)(=O)=O)ncc2N(Cc2ccccc2)Cc2ccco2)c(C)c1	–	·	–	·	–	·
C#CCOCCOCCOCCNc1nc(N2CCN(C(=O)[C@H]([C@@H](C)CC)n3cc([C@@H](N)CO)nn3)CC2)nc(N2CCN(C(=O)[C@H]([C@@H](C)CC)n3cc([C@@H](N)CC(C)C)nn3)CC2)n1	–	–	35.5µM	–	–	–
SMILES	AmpC detergent	RE007 growth inh	Sm TGR inh	AmpC inh no detg	Tb PYK inh	SARS PLP yeast
CC(=O)c1ccc(N2CCN(c3nc4c(S(=O)(=O)c5ccc(C)c(C)c5)nnn4c4ccc(Cl)cc34)CC2)cc1	–	·	–	·	–	·
Cc1ccc(C)n1-c1c(C(=O)NCCC(C)C)sc2ncccc12	–	·	–	·	–	·
COCCCNC(=O)C1CCN(c2cc(C)nc3c(-c4ccc(Cl)cc4)c(C)nn23)CC1	–	·	–	·	–	·
Cc1ccc2cc(C)c(SCC#N)nc2c1	–	–	–	–	–	–
CC1=C(C)/C(=N\OS(=O)(=O)c2ccccc2)C=CC1=O	–	7.9µM	2.5µM	–	–	–
COc1ccc(-c2nc(CCNC(=O)c3cc(OC)c(OC)c(OC)c3)cs2)cc1	–	·	–	·	–	·
Cc1cc(C)nc(NS(=O)(=O)c2ccc(Br)s2)c1	–	–	?	–	–	–
Cc1ccc(N(C)C(=O)c2noc3c2CCCCC3)cc1C	–	·	–	·	–	·
CC1=N/C(=C/c2ccco2)C(=O)O1	–	–	28µM	–	–	–
Cc1ncc(CO)c2c1Oc1nc(-c3ccccc3)nc(SCC(=O)N3CCCCC3)c1C2	–	–	32µM!	–	–	–
O=C(CCSc1ccc(Br)cc1)c1ccc(O)cc1	–	·	2.5µM	–	–	–
CC(=O)Nc1ccccc1OCc1cc(=O)n2c3c(sc2n1)CCCC3	–	·	–	·	–	·
CCOc1ccc(C(c2c(O)cc(C)n(CCOC)c2=O)N2CCC(C)CC2)cc1 (stereo not given)	–	·	20µM	·	–	·
Cc1oc(-c2ccccc2F)nc1CS(=O)CC(=O)NC(C)C (stereo not given)	–	·	14.1µM	·	–	·
O=C(O)CCC(=O)Nc1ccccc1C(=O)Nc1ccccc1	–	–	–	–	–	–
CCOC(=O)c1c(C)oc2ncnc(Nc3ccc(F)cc3Cl)c12	–	·	–	·	–	·
CCc1ccc(OC2=NS(=O)(=O)c3ccccc32)cc1	–	–	–	–[2.29 µM]	–	–
[O-][n+]1c2ccccc2c2n1CCN=C2c1ccc(Cl)cc1	–	–	–	–	–	–
CC(C)c1cc(NC(=O)CCl)on1	?	–	12.6µM	–[11.4 µM]	–	–
Clc1cccc(-c2ccc(CNCc3ccccn3)o2)c1	–	–	13µM	–	–	–
CCOC(=O)C1CCC(CN(Cc2cccc(Br)c2)S(=O)(=O)c2ccc(Cl)cc2)CC1 (stereo not given)	–	·	–	·	–	·
CCc1nnc2c(N3CCN(c4cccc(C)c4)C(C)C3)nc3ccccc3n12 (stereo not given)	–	·	–	·	–[15.4 µM]	·
CCCCn1nc2cc(C(=O)NCc3ccc4c(c3)OCO4)ccc2c1OCC	–	–	–	0.32µM	–	–
CCOc1cc(C2NC(=O)N(C)C(C)=C2C(=O)OC)cc(Br)c1O (stereo not given)	–	–	50.1µM	–	–	–
